In all, about 330,000 compounds went through this assay and about 1,400 (0.42%) were called active. For the sample, actives were picked, then their nearest neighbours and some compounds at random. Unmarked numbers belong to inactive results.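 Rule for the calls: active = plate passing quality check with inhibition over a set limit, or well fluorescence over plate mean plus 4 SD; inactive = the rest.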
assay: inhibitors of Candida efflux pumps in yeast, primary screen, S. cerevisiae, Nile Red, multiplex (AID 485275);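 note: Nile Red retained in pooled yeast measured as flow cytometry median fluorescence; 0% = buffer negative control and 100% = Enniatin B positive control; higher means more Nile Red kept so more efflux inhibition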; settings: S. cerevisiae Candida pump triplex, at 10 µM, stronger effect = higher value

Compound	inhibition
CN(c1ccccc1)c1ccc([N+](=O)[O-])c2nonc12	-0.18%
CCN(CC)c1ccc([N+](=O)[O-])c2cccnc12	1.08% (active)
Clc1ccc2nc3c(c(-c4ccccc4)c2c1)CNCC3	-0.17%
c1cc2c(cc1CCNC1CCCCCC1)OCO2	0.08%
CCN1CC2C3CCC(C)(O3)C2C1 (stereo not given)	-0.18%
CN1CCC(N(C)Cc2cccnc2)CC1	0.12%
C/C(=N/O)c1ccc2ccc3ccccc3c2c1	0.16%
Cc1ccc(-n2c(-c3ccc([N+](=O)[O-])cc3)nc3ccccc3c2=O)cc1	-0.08%
COC(=O)C1=C(c2ccc(Cl)c(C(F)(F)F)c2)C[C@@H]2CC[C@H]1N2C(=O)NC1CC1	-0.03%
O=[N+]([O-])c1cnc2ccc3ccccc3c2c1	0.41% (active)
